SW480 rereplic = induces DNA re-replication in SW480 colon adenocarcinoma cells | hit rate 1.8% among 340,000 | AID 624297 | SW480 DNA re-replication, Hoechst DNA content imaging, 48 h | Potency, µM (highest dose often 46.1 µM), for inactives: at the top dose re-replication activation, hits mostly activators; also: % of control where 0% means no effect; nearly all actives have a fitted effect of over 55% in size
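Readout is total intensity of Hoechst-stained nuclei, excited at 405 nm and collected at 500-530 nm. Compound treatment lasted 48 hr at 37 C in 5% CO2 before staining.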
KB-3-1 tox = KB-3-1 parental cell cytotoxicity | KB-3-1 viability, CellTiter-Glo ATP luminescence, 72 h | hit rate 1.4% among 400,000 | AID 1347075 | Potency, µM (titrated, usually from 46.1 µM), hits mostly cytotoxic; also: % is scaled to controls: 0 for no effect and ±100 for the full control effect; nearly all actives have a fitted effect of over 60% in size
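Parental KB-3-1 viability, qHTS format: 72 h compound exposure, 37 °C; CellTiter-Glo; media-only wells and DMSO plates as controls; concentration-effect fits on corrected data.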
RGS4 inh = blocks human RGS4-accelerated GTP hydrolysis; P49798; Transcreener GDP fluorescence polarization, RGS4-accelerated GTP hydrolysis; Potency, µM (top dose mostly 114 µM), for the others: at the highest dose activity change, negative = inhibition, most hits filed as inhibitors; hit rate 0.039% among 390,000; AID 504845; also: % is scaled to controls: 0 for no effect and ±100 for the full control effect; nearly all actives have a fitted effect of over 75% in size
Target sequence (P49798 whole entry, looked up): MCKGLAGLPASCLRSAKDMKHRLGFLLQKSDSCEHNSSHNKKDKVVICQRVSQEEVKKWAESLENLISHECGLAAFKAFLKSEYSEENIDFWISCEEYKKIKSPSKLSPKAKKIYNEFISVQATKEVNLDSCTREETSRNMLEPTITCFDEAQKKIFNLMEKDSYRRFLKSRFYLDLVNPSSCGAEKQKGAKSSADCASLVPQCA
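MLSMR compounds (23 nl, pin-transferred) preincubated 10 min at room temperature with a 500nM (2x) first reagent, then RGS4 at 900nM (2x) plus Transcreener GDP mix added; fluorescence polarization (620/688 nm) read before and after 90 min at 30 °C.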
KB-V1 MDR tox = KB-V1 MDR subline cytotoxicity; KB-V1 MDR cells viability, CellTiter-Glo, 72 h; Potency, µM (doses to about 46.1 µM), actives largely listed as cytotoxic; hit rate 3.4% among 400,000; AID 1347076; also: % is scaled to controls: 0 for no effect and ±100 for the full control effect; nearly all actives have a fitted effect of over 60% in size
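KB-V1, DMEM (no phenol red) + 10% FBS; cpd pin-transferred, titration series; 72 h, 37 degrees C; CellTiter-Glo, luminescence. Data normalized, curve-fit.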
PTAP TSG101 blk = blocks PTAP/TSG101 interaction to inhibit HIV-1 budding; Q99816; Fluorescence polarization, FITC-PTAP peptide / Tsg101 binding; Potency, µM (doses to about 115 µM), inactives show at the highest dose activity change, negative = inhibition, most hits filed as inhibitors; 340,000 tested, under 10 active; AID 493005; active = well fitted inhibition curve with a large enough effect in the main read-out, with a control signal flat, not every such curve was filed as active; inconclusive = small, poorly fitted or top-dose-only effect, or effect the other way, or a change in a side signal; inactive = no such curve, though single readings can be large or run the other way; also: % of control where 0% means no effect
Target sequence (Q99816 whole entry, looked up): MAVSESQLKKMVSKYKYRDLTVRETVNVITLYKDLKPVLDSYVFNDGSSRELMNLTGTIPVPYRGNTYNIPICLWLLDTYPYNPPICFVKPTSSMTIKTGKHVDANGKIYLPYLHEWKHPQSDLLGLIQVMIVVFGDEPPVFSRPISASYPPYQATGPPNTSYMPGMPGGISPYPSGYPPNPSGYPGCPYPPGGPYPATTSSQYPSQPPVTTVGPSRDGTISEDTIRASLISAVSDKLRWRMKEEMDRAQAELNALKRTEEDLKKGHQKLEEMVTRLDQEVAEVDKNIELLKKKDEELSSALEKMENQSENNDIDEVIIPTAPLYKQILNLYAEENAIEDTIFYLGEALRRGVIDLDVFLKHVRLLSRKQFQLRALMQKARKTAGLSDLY
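Fluorescence anisotropy tracks displacement of a FITC-tagged PTAP peptide (50 nM) from the Tsg101 binding domain (10 uM), following a 20 min room-temperature incubation at pH 7.5.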
MCF10A rereplic = inducers of DNA re-replication in MCF 10A breast cells | MCF 10A DNA re-replication, Hoechst nuclear intensity, 48 h | Potency, µM (series often up to 46.1 µM), without a hit: at the highest dose activity, positive = re-replication, most hits filed as activators | hit rate 2.9% among 350,000 | AID 624296; also: % of control where 0% means no effect; nearly all actives have a fitted effect of over 50% in size
* marks the source's active call; other numbers are inactive results; i = inactive; ? = inconclusive; nt = no result shown; ! = not active in a repeat; [ ] = another dose, or the depositor's remark. This is a sample that favours compounds with a hit; in the whole collection about 6.6% have one here. Unless noted, calls follow the shape of the dose curve; as a rule, active = well fitted curve in the direction sought with a large enough effect; inconclusive = small, poorly fitted or top-dose-only effect, or another doubt; inactive = no such curve, though single readings can be large; an effect the other way counts as inactive or inconclusive. Potency is read from the fitted curve at half-maximal effect.

SMILES | SW480 rereplic | KB-3-1 tox | RGS4 inh | KB-V1 MDR tox | PTAP TSG101 blk | MCF10A rereplic
Cc1onc(-c2ccccc2)c1C(=O)Nc1cc(C(F)(F)F)ccc1N1CCOCC1 | 11.2µM* | 5.8µM* | -16.1% | 5.17µM* | -5.4% | 5.01µM*
COc1ccccc1NC(=O)c1sc2nc3c(c(C(F)(F)F)c2c1N)CN(C(C)=O)CC3 | nt | i | -8.2% | i | nt | nt
CC(C)Cc1nc(N2CCN(C(=O)c3ccco3)CC2)c(C#N)c2c1CCC2 | 3.3% | ? | -9.4% | ? | -6.4% | 20.6µM*
CCOC(=O)C1=C(O)/C(=C/c2cn(CC(=O)N3CCCC3)c3ccccc23)SC1=Nc1ccccc1 | ? | 14.6µM* | 10.3%[11.4 µM] | i | 11.3% | 8.2µM*
COc1cc2c(cc1OC)C(c1c(-c3c(Cl)cccc3Cl)noc1C)=NCC2 | nt | i | nt | ? | nt | nt
O=C(/C=C/c1cccc(O)c1)c1cccnc1 | ? | i | ? | ? | -1.2% | 20.6µM*
Cc1cc(OC2CCCCC2)nc(NCc2ccccc2)n1 | -12.5% | i | -2.0% | i | -1.1% | -13.8%
O=C(/C=C/c1cccs1)N1CCN(Cc2ccc3c(c2)OCO3)CC1 | -1.2% | i | 3.1% | 18.4µM* | -9.3% | 10.9%
COc1ccc(CNC(=O)c2cn(Cc3ccccc3OC)c(=O)s2)cc1 | nt | i | nt | 7.31µM* | nt | nt
Cn1c(SCc2nnc(-c3ccc(F)cc3)o2)nnc1C1COc2ccccc2O1 (stereo not given) | 1.5% | i | 41.6% | i | -5.4% | 3.5%
CCCCn1c(-c2csc(C(C)C)c2)n[nH]c1=S | -10.1% | i | 7.5% | 23.1µM* | -1.6% | -4.1%
N#Cc1c(N)n(CCOC(=O)c2cccc(Br)c2)c2nc3ccccc3nc12 | ? | i | 2.4% | i | -1.0% | ?
COc1ccc(Cn2cccc(NC(=O)Nc3cccc(C#N)c3)c2=O)cc1 | ? | i | -15.0% | 4.11µM* | -3.7% | ?
C=CCn1c(SCC(C)=O)nnc1-c1cc(-c2ccccc2)sc1N | -15.2% | i | -37.6% | 18.4µM* | 0.8% | -1.9%
COc1cccc(CNC(=O)CCn2c(=O)c3cccn3c3ccc(F)cc32)c1OC | nt | nt | 4.3% | nt | nt | nt
C=CCNc1nnc(Cc2ccc(C(C)C)cc2)c(=O)[nH]1 | ? | 14.6µM* | 8.4% | i | -2.4% | ?
O=C(c1cccc(S(=O)(=O)N2CCOCC2)c1)N(Cc1ccc(F)cc1)Cc1ccco1 | -9.4% | i | -0.5% | i | -1.6% | 2.06µM*
CCOC(=O)c1c(N)sc(C(O)(C(F)(F)F)C(F)(F)F)c1-c1ccc(F)cc1 | 18.4µM* | i | -30.2% | i | -9.4% | -189.3%[0.0737 µM]
CCCCCCCCCCCCCCCCCCCCCC(=O)Nc1ccn([C@@H]2O[C@H](CO)[C@@H](O)[C@@H]2O)c(=O)n1 | ? | nt | nt | nt | nt | 7.8%
Cc1nn(C)c(C(=O)Sc2cccc(Cl)c2)c1[N+](=O)[O-] | ? | i | ? | i | 0.6% | 18.4µM*
CCCCCCCCCC(=O)OCC(CO)OC(=O)CCCCCCCCC (stereo not given) | nt | nt | 26.7µM* | nt | nt | nt
CCCNC(=O)c1ccccc1NC(=O)c1ccccc1N(C)S(C)(=O)=O | -5.5% | i | -9.8% | i | -0.6% | -2.7%
CC(/C=C/c1ccc(N(C)C)cc1)=N\N=C1\NC(=O)CC(C(=O)Nc2ccccc2)S1 (stereo not given) | ? | i | -15.0% | i | 10.0% | 11.6µM*
CC1CCN(S(=O)(=O)c2ccc3c(c2)CCN3C(=O)Nc2ccc(Br)cc2F)CC1 | nt | nt | -40.6% | nt | nt | nt
O=C(Cn1nnc(-c2ccccc2NC(=O)c2ccco2)n1)Nc1ccccc1 | ? | i | -37.9% | i | -0.2% | ?
SMILES | SW480 rereplic | KB-3-1 tox | RGS4 inh | KB-V1 MDR tox | PTAP TSG101 blk | MCF10A rereplic
O=C(Cc1ccccc1)Nc1ccc(C(=O)NCC2COc3ccccc3O2)cc1 (stereo not given) | -0.3% | i | -15.6% | i | 1.8% | -14.8%
Cc1[nH]nc(N=CC2=C(O)CC(c3ccco3)CC2=O)c1-c1ccccc1 (stereo not given) | -5.4% | i | -1.6% | 16.4µM*! | -4.3% | 8.0%
Cc1cc(C(=O)COC(=O)c2ccc(O)cc2O)c(C)n1-c1ccccc1 | -5.2% | ? | 16.0% | 16.4µM* | -3.0% | ?
O=C(NCC1COc2ccccc2O1)c1ccc(NC(=O)C(c2ccccc2)c2ccccc2)cc1 (stereo not given) | 23.1µM* | i | -1.2% | i | -1.9% | ?
Cc1ccc(C2CC(=O)N(Cc3ccccc3)c3c2c(C)nn3-c2nc(C)cc(C)n2)cc1 (stereo not given) | nt | i | -7.1% | i | nt | nt
COC(=O)c1ccc2c(c1)N(CC(=O)Nc1cccc(Cl)c1C)C(=O)c1ccccc1S2 | nt | i | 14.6% | ? | nt | nt
N#Cc1c(-c2ccccc2)nc(SCC(=O)N2c3ccccc3Sc3ccccc32)[nH]c1=O | 9.5% | i | 2.9%[11.4 µM] | i | -10.9% | 20.6µM*
COc1ccc(OC)c(CN(CCN2CCOCC2)C(=O)Nc2cccc(Cl)c2)c1 | 13.1% | i | -6.5% | 3.66µM* | -0.3% | 22.0%
Cc1nc2cc(C(=O)N3c4ccccc4CC3C)ccc2s1 (stereo not given) | ? | 20.6µM* | -33.7% | ? | -1.7% | -4.2%
COc1cc(CNC(=O)c2ccc3c(c2)c(C)c(C)n3Cc2cccc(C)c2)cc(OC)c1OC | nt | i | 8.7% | i | nt | nt
COc1cc(/C=C/C(=O)c2ccc(NS(=O)(=O)c3ccc(C)cc3)cc2)cc(OC)c1O | ? | ? | -34.4% | i | 0.0% | 18.4µM*
CCn1ncc(C2=NOC(C(=O)NCc3ccc(Cl)cc3)C2)c1C (stereo not given) | 3.66µM* | 2.31µM* | -0.2% | 4.61µM* | -3.1% | ?
O=C(CN1CCCN(Cc2ccccc2Cl)S1(=O)=O)NCc1ccccc1 | nt | ? | -16.6% | i | nt | nt
O=C(Cn1cnc2onc(-c3ccc(F)cc3)c2c1=O)N1CCN(c2ccc(F)cc2)CC1 | nt | i | -8.4% | i | nt | nt
CC(C)Cn1c(=O)c(C(=O)Nc2ccncc2)c(O)c2ccccc21 | ? | 7.31µM* | 7.5% | i | -12.9% | ?

Screens (PubChem BioAssay)
